Results reported in PubChem BioAssay AID434989 (The Scripps Research Institute Molecular Screening Center, 2010).
Among all 330,000 compounds or so, about 1,400 (0.42%) were called active.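 The calls were made as follows: active = inhibition above its plate's threshold, mean inhibition of all tested compounds on the plate plus 3 SD (cut at about 37% in these data); inactive = the rest.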 This excerpt belongs to a sample that is enriched for actives.

Each compound was assayed against Orexin/Hypocretin receptor type 1 (Homo sapiens) (UniProt O43613) (assay: OX1R (HCRTR1) antagonists, primary screen, fluorescence, CHO/OX1R cells, Fluo-8 calcium, orexin A (AID 434989;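 also: 0% = orexin A challenge wells and 100% = SB-334867-A antagonist wells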)). Details: Fluo-8 calcium fluorescence, at 5 µM, stronger effect = higher value.
Orexin/Hypocretin receptor type 1 (Homo sapiens), sequence (O43613 whole entry, looked up): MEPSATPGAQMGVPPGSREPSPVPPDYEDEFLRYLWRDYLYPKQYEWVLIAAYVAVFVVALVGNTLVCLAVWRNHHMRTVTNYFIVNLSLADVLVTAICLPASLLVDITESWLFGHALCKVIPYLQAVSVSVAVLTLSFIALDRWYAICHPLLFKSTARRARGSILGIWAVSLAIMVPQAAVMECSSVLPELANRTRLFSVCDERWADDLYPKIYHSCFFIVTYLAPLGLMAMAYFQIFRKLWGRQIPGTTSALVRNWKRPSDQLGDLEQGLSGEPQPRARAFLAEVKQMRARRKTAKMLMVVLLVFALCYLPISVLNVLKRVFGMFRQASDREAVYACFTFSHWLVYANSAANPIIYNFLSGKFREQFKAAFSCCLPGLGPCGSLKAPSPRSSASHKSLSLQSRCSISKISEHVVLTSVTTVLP

inhibition, inactive:
CCOc1ccccc1Nc1nnc(SCC(=O)NCC2CCCO2)s1 (stereo unspecified) -22.1%
COc1ccc(NC(=O)Nc2ccc3c(c2)C(=O)N([C@H](C)CO)C[C@H](C)[C@@H](CN(C)C(=O)Nc2ccc4c(c2)OCO4)O3)cc1 1.29%
C=CCn1c(SCC(=O)NCc2ccccc2)nnc1-c1cc(Br)ccc1O -7.43%
COc1ccc(S(=O)(=O)Nc2cccc3c2O[C@H](CN(C)S(=O)(=O)c2ccc(OC)cc2)[C@@H](C)CN([C@H](C)CO)C3=O)cc1 -20.8%
C[C@H](CO)N1C[C@H](C)[C@@H](CN(C)Cc2ccc(-c3ccccc3)cc2)Oc2ccc(NC(=O)Cn3cnnn3)cc2C1=O -7.92%
O=C(NCCN1C(=O)S/C(=C\c2cccnc2)C1=O)c1cccc(OC(F)F)c1 -28.3%
Cc1ccc(S(=O)(=O)N2[C@@H](c3cccc(Cl)c3)C(C(=O)O)=CC[C@H]2c2ccc(Cl)c(Cl)c2)cc1 42%
COc1cc(NS(=O)(=O)c2ccc(NC(C)=O)cc2)cc(OC)c1 9.3%
CCOc1ccc(NC(=O)NNC(=O)c2ccc(Cl)cc2Cl)cc1 -32.5%
Cc1cccc(OCC(=O)OCC(=O)Nc2ccc(Cl)cn2)c1 -10.8%
Cc1ccc(CNC(=O)Cn2cnc3c(NCc4ccccc4)ncnc32)o1 10.5%
CC(=O)N1c2ccc(S(=O)(=O)N3CCCC(C(=O)Nc4cccc(Cl)c4)C3)cc2CC1C (stereo unspecified) 0.09%
COc1ccc(NS(=O)(=O)c2ccc(C(=O)Nc3c(C)n(C)n(-c4ccccc4)c3=O)cc2)cc1 1.25%
CN(CC(=O)Nc1ccc(OC(F)F)cc1)S(=O)(=O)/C=C/c1ccccc1 -20%
Cc1ccc(NC(=O)COC(=O)C2CC2)cc1S(=O)(=O)N1CCOCC1 0.29%
COc1ccc(S(=O)(=O)N2CCCCCC2)cc1NC(=O)Cc1ccc(OC)c(OC)c1 -23.5%
COc1ccc(CCNC(=O)c2cc3sccc3n2C)cc1OC -27.4%
C=CCC[C@H](Cc1ccc(F)cc1)C(=O)OC[C@H](C)NC(=O)[C@H](CC=C)CC(=O)N(CCO)Cc1ccccc1 6.31%
COc1cc(/C=C/C(=O)OCC(=O)NC2CC2)cc(OC)c1OC -7.25%
Oc1ccc(N=Nc2nccs2)c(O)c1 -44.9%
Cc1cc(-c2csc(N)n2)c(C)n1Cc1ccccc1 -19.7%
O=C(CN1C(=O)NC2(CCCCC2)C1=O)NCCc1c[nH]c2ccccc12 -22.5%
CN(C)C(=O)CCc1ccc2c3c([nH]c2c1)[C@]1(CCc2ccccc2)[C@@H](C(=O)N2CCCCC2)C[C@H](CC(=O)NCCC2=CCCCC2)C(=O)N1CC3 -7.84%
CC(Sc1nncn1C)C(=O)NCCC1=CCCCC1 (stereo unspecified) -6.11%
COC(=O)[C@@]1(C)[C@H]2C(=O)N(Cc3ccccc3)C(=O)[C@H]2[C@H]2CN=C(SCC3CC3)N21 -26.2%
COc1ccc(C)cc1S(=O)(=O)N1CCN(S(=O)(=O)c2cc(C(=O)O)ccc2C)CC1 -8.92%
Cc1cc(C(=O)NC2CCCc3c2cnn3-c2cccc(C)c2C)c(C)o1 (stereo unspecified) 26.6%
CCN(CC)CCCNC(=O)CCc1ccccc1 -15%
CCN1C[C@@H]2[C@@H]3C(=O)N(Cc4ccccc4)C(=O)[C@@H]3[C@](Cc3ccccc3)(C(=O)OC)N2C1=NC1CCCCC1 -11.5%
O=C1c2ccccc2C(=O)N1c1cccc2ccccc12 -17%
CC[C@]12c3[nH]c4ccc(Cl)cc4c3CCN1C(=O)[C@@H](CC(=O)NCCCOC)C[C@@H]2C(=O)N1CCN(C(=O)C2CC2)CC1 -13.7%
Cc1ccc(S(=O)(=O)NCC(=O)NNC(=O)c2ccc(Br)cc2)cc1C -11.2%
CC(C)N(C(=O)[C@H]1C[C@H](CC(=O)NCCC2=CCCCC2)C(=O)N2CCc3c([nH]c4cc(CCC(=O)N(C)C)ccc34)[C@]12C)C(C)C -35.9%
CCNC(=O)N(CC)C[C@H]1N[C@@](CC)(C(=O)OC)[C@H]2C(=O)N(Cc3ccccc3)C(=O)[C@@H]12 4.29%
CCN(CC)S(=O)(=O)c1ccc(N(C)CCc2ccc(OC)c(OC)c2)nc1 -17%
CN(C(=O)COC(=O)Cc1ccccc1[N+](=O)[O-])C1CCS(=O)(=O)C1 (stereo unspecified) 1.38%
O=C1N[C@H](Cc2c[nH]c3ccccc23)COC(=O)[C@H](Cc2ccc(F)cc2)C/C=C\C[C@H]1CC(=O)N(CCO)Cc1ccccc1 -2.05%
CN(C)C(=O)CCc1ccc2c3c([nH]c2c1)[C@]1(C)[C@@H](C(=O)N2CCCCC2)C[C@H](CC(=O)NCCC2=CCCCC2)C(=O)N1CC3 -30.3%
CCC(=O)c1ccc(OCC(=O)Nc2ccc3nc(C)sc3c2)cc1 -9.93%
COc1ccc(C2=Nn3c(nnc3-c3ccccc3OC)SC2)cc1OC1CCCC1 -19.5%
O=C(COC(=O)Cc1ccc([N+](=O)[O-])cc1)NC1CCCCCC1 -29.4%
CC(=O)N/C(=C/c1ccc(Cl)cc1)C(=O)NCCc1c[nH]c2ccccc12 -8.41%
O=C(CN1C(=O)NC2(CCCCCC2)C1=O)NCc1ccc(F)cc1 -10.3%
CC(=O)c1ccc(-c2ccc(Cn3c(C)nc4cc(N)c(C)nc43)cc2)cc1 -25.1%
CC(C)CC1NC(=O)c2cc(Cl)ccc2-n2c1nc1ccccc1c2=O (stereo unspecified) -24.4%
Cc1c(CN2CC[C@@H](N3CCN(c4ccccn4)CC3)[C@H](O)C2)[nH]c2ccc(F)cc12 -18.8%
C[N+](C)(CCCCCC[N+](C)(C)CCCN1C(=O)c2cccc3cccc(c23)C1=O)CCCN1C(=O)c2cccc3cccc(c23)C1=O -0.77%
COc1ccc(N2CCN(C(CNS(=O)(=O)c3ccc(C)cc3)c3ccccc3)CC2)cc1 (stereo unspecified) -26.8%
Cc1cccc(NS(=O)(=O)c2ccc(C)c(C(=O)NCc3cccnc3)c2)c1 -9.11%
C#CCOCCOCCOCCNc1nc(N2CCN(C(=O)[C@H](CO)n3cc([C@@H](N)C(C)C)nn3)CC2)nc(N2CCN(C(=O)[C@H](CCC(=O)O)n3cc([C@@H](N)[C@H](C)CC)nn3)CC2)n1 0.47%
COc1cc(/C=C2/SC(=S)N(Cc3ccccc3)C2=O)cc(OC)c1O 31.2%
CCOC(=O)COn1c(=O)c(-c2ccc(OCC)cc2)[n+]([O-])c2ccccc21 -31.8%
COc1ccc(CNC(=O)COC(=O)C(CCSC)N2C(=O)c3ccccc3C2=O)cc1 (stereo unspecified) -29.7%
CCC(C(=O)Nc1ccc2c(c1)OCCO2)c1ccccc1 (stereo unspecified) 3.71%
C[C@@H](CN1CCC[C@H]1CN1C(N)=NC[C@@H]1Cc1ccccc1)N1C[C@@H](Cc2ccccc2)N(CCCC2CCCC2)C1=N -9.98%
COc1ccc(CNC(=O)COC(=O)c2sccc2C)cc1OC -11.2%
CCn1c(=S)[nH]c2cc(S(=O)(=O)N3CCOCC3)ccc21 -24.1%
Cn1c(/C(C#N)=C2/CCCCCN2)nc2ccccc21 -27.9%
Cc1cc(-c2ccc(C)c(S(=O)(=O)NCCCN(Cc3ccccc3)C(C)C)c2)on1 -45.5%
O=C(CCNC(=O)c1ccccc1)Nc1nc2ccccc2s1 -8.05%
CN(C)S(=O)(=O)c1ccc(N2CCCC2=O)c([N+](=O)[O-])c1 -12.1%
COC(=O)c1ccc(/C=C/c2c(-c3ccc(OC)cc3)sc3ccccc23)cc1 -6.38%
CCCSc1ccc([C@H]2N[C@@](Cc3ccccc3)(C(=O)OC)[C@H]3C(=O)N(C)C(=O)[C@@H]23)cc1 -27.9%
COc1cccc(NC(=O)NCc2ccc(F)cc2)c1 -1.97%
Cc1cccc(OCC(=O)NC(=S)Nc2ccccc2N2CCOCC2)c1 -22.4%
Cn1c2ccccc2c(=O)c2c(=O)n(Cc3ccco3)c(COc3ccccc3)nc21 -11.8%

inhibition, active:
Cc1cc(N2CCCC2=O)cc(C)c1S(N)(=O)=O 44.7%
Cc1cccc(NC(=O)Nc2cccc(Oc3c(F)c(F)c(F)c(F)c3F)c2)c1 50.4%
O=[N+]([O-])c1c(NCCO)cc(Sc2nc3ccccc3s2)c2nonc12 59.3%
O=C(Nc1cccc2cccnc12)c1cccc(N2C(=O)CCC2=O)c1 45.5%
COc1ccc(NC(=O)/C(Cl)=C(/Cl)S(=O)Cc2ccc(C)cc2)cn1 (stereo unspecified) 47.5%
COc1cccc(C(=O)NC(=O)Nc2nc(C)cc(C(F)(F)F)n2)c1 43.9%
CCOC(=O)N1CCN(C(=O)C2CCN(c3ncnc4c3sc3cccc(F)c34)CC2)CC1 65.7%
N#C/C(=C1\CCCN1)c1nc(-c2ccccc2)cs1 52.9%
C=CCn1c(SCC(=O)Nc2nc3ccccc3s2)nnc1-c1ccccc1O 68%
CCN(CC)S(=O)(=O)c1ccc(N(C)Cc2cccc(OC)c2OC)nc1 39%
COc1ccccc1CNC(=O)C1CCCN(S(=O)(=O)c2cccc3cccnc23)C1 (stereo unspecified) 79.2%
O=C(Nc1ccc(C2CC2(Cl)Cl)cc1)c1cccc([N+](=O)[O-])c1 (stereo unspecified) 45.8%
C=CCOc1cccc(C2C(C(=O)c3ccc(C)o3)=C(O)C(=O)N2c2nnc(C)s2)c1 (stereo unspecified) 51%
Cc1cc(OCCCC(=O)NCCN2C(=O)S/C(=C\c3cccnc3)C2=O)ccc1Cl 94.3%
Nc1nc(COC(=O)CCC(=O)c2ccc(Cl)cc2)nc(Nc2ccccc2)n1 67.8%
CC(=O)N1CCCc2cc(S(=O)(=O)N3CCCC(C(=O)N4CCN(c5cccc(Cl)c5)CC4)C3)ccc21 (stereo unspecified) 72.6%
COc1ccc2sc(-c3ccc(N(C)C)cc3)c(C#CCO)c2c1 61%
Cc1nn(C)cc1N1C(=O)c2cccc3c(N)ccc(c23)C1=O 38.4%
O=[N+]([O-])/C=C/c1ccc2c(ccn2Cc2ccccc2)c1 53.8%
COc1ccc(NS(=O)(=O)c2ccc(NC(=S)NC(=O)CC(C)C)cc2)cc1 50.3%
